# A number with no mark means an inactive call. Inconclusive results are not listed. Where a call stands in place of a potency, no number is given. Active and inactive are the calls of the source. Unless noted, calls come from the whole dose curve.
# How the values were obtained:
# [1] = Nuclear factor erythroid 2-related factor 2/antioxidant responsive element (Nrf2/ARE) small molecule agonists: qHTS cell viability counter screen in human keratinocytes (AID 1919968; active = well fitted cell-killing curve with a large enough effect in the repeat runs; note: nearly all actives have a fitted effect of over 55% in size; note: potency is the fitted concentration of half-maximal effect)
# How it was run: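 CellTiter-Fluor fluorescence, read 1 h after reagent, gave viability in the same wells as the ARE-luciferase assay. KeratinoSens cells (1,500/well) had 23 h compound exposure at 37 C/5% CO2 following 5 h plating.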
# [2] = Nuclear factor erythroid 2-related factor 2/antioxidant responsive element (Nrf2/ARE) small molecule agonists: luciferase reporter gene qHTS assay in human keratinocytes (AID 1919969); note: nearly all actives have a fitted effect of over 35% in size
# [3] = molecular target: Gonadotropin-releasing hormone receptor (Homo sapiens) (UniProt P30968); test: Human gonadotropin-releasing hormone receptor (GnRHR) small molecule agonists, calcium flux assay in GnRHR-HEK293 cells (AID 1920063); note: nearly all actives have a fitted effect of over 35% in size; note: potency is the fitted concentration of half-maximal effect
# Sequence of Gonadotropin-releasing hormone receptor (Homo sapiens) (P30968 whole entry, looked up): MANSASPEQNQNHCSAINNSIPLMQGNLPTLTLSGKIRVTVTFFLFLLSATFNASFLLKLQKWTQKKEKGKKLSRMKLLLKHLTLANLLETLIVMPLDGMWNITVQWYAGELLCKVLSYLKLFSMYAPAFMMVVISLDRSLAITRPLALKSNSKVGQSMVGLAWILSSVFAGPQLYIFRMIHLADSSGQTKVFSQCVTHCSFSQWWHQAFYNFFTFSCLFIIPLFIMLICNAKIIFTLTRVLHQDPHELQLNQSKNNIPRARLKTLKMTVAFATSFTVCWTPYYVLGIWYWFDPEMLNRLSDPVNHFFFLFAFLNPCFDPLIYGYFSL
# How it was run: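 Agonist mode: compounds at 15 concentrations, in triplicate, went onto calcium dye-loaded GnRHR-HEK293 cells. Intracellular calcium was then followed as 480/540 nm fluorescence at 1 s intervals over 3 min.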
# [4] = G protein-coupled receptor (GPCR) small molecule agonists, calcium flux assay: HEK293 wild type cell line counter screen (AID 1920065)
# How it was run: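 Calcium flux counter screen: compound added in agonist mode at 15 concentrations in triplicate to dye-loaded parental HEK293 cells. Fluorescence (480/540) read kinetically for 3 min; ATP served as positive control.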
# [5] = p53 small molecule agonists, cell-based qHTS assay with human liver microsomes (AID 1963577);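 note: p53 response element beta-lactamase reporter cells with liver microsomes plus NADPH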
# How it was run: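 With metabolic activation: human liver microsomes (0.5 mg/mL final) plus NADPH (0.5 mg/mL final) added alongside compounds to p53RE-bla cells; 16 h 37 C exposure; beta-lactamase read by LiveBLAzer fluorescence.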
# [6] = p53 small molecule agonists, cell-based qHTS assay with rat liver microsomes (AID 1963578)
# How it was run: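 Metabolic activation by rat liver microsomes and NADPH, each 0.5 mg/mL final, added right after compounds to p53RE-bla reporter cells (4,000/well, plated 5 h earlier). 16 h at 37 C, then LiveBLAzer substrate for 2 h at room temperature in the dark; fluorescence read-out.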
# [7] = p53 small molecule agonists, cell-based qHTS assay with human liver microsomes: qHTS cell viability counter screen (AID 1963579); note: nearly all actives have a fitted effect of over 45% in size; note: potency is the fitted concentration of half-maximal effect
# How it was run: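 Metabolic activation used human liver microsomes and NADPH, both 0.5 mg/mL final, over 16 hours at 37 C on p53RE-bla cells (4,000/well). Cytotoxicity measured by CellTiter-Glo luminescence, 30 min at room temperature.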
# [8] = p53 small molecule agonists, cell-based qHTS assay with rat liver microsomes: qHTS cell viability counter screen (AID 1963580); note: nearly all actives have a fitted effect of over 45% in size; note: potency is the fitted concentration of half-maximal effect
# How it was run: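 After the beta-lactamase ratio was read, CellTiter-Glo was added to the same wells and luminescence measured at 30 min; cells had been treated 16 h at 37 C with compounds, rat liver microsomes and NADPH (0.5 mg/mL final each).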
# [9] = molecular target: 5-hydroxytryptamine receptor 2A (Homo sapiens) (UniProt P28223); test: 5-hydroxytryptamine receptor 2A (HTR2A) small molecule antagonists, cell-based qHTS assay (AID 1963586); note: nearly all actives have a fitted effect of over 45% in size
# Sequence of 5-hydroxytryptamine receptor 2A (Homo sapiens) (P28223 whole entry, looked up): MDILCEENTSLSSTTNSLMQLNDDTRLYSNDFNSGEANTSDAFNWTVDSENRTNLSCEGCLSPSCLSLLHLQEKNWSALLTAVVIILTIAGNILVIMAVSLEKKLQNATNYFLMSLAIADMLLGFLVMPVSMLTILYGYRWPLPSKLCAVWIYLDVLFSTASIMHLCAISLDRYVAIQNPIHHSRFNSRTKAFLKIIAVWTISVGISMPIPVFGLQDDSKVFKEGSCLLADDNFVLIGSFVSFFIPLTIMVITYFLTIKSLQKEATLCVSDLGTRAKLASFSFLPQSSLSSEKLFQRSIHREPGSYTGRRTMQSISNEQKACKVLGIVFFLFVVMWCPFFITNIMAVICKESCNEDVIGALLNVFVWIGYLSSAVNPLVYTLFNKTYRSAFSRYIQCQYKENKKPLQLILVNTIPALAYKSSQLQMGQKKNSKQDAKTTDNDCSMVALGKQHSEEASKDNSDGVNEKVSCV
# How it was run: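 CHO cells stably expressing human HTR2A were plated for 18 h at 37 C, then loaded with calcium dye for 1 h. Compounds were preincubated 5 min at room temperature before DOI (4 nM solution) was added. Kinetic fluorescence was read for 3 min.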
# [10] = molecular target: 5-hydroxytryptamine receptor 2A (Homo sapiens) (UniProt P28223); test: 5-hydroxytryptamine receptor 2A (HTR2A) small molecule agonists, cell-based qHTS assay (AID 1963587); note: nearly all actives have a fitted effect of over 30% in size; note: potency is the fitted concentration of half-maximal effect
# How it was run: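 CHO cells stably expressing human HTR2A, plated 18 h, loaded with calcium dye 1 h at 37 C. Agonist mode: compounds added and intracellular calcium fluorescence recorded kinetically for 2 min at 1 sec intervals.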
# [11] = molecular target: Muscarinic acetylcholine receptor M1 (Homo sapiens) (UniProt P11229); test: Cholinergic receptor muscarinic 1 (CHRM1) small molecule agonists, cell-based qHTS assay (AID 1963589); note: nearly all actives have a fitted effect of over 35% in size
# Sequence of Muscarinic acetylcholine receptor M1 (Homo sapiens) (P11229 whole entry, looked up): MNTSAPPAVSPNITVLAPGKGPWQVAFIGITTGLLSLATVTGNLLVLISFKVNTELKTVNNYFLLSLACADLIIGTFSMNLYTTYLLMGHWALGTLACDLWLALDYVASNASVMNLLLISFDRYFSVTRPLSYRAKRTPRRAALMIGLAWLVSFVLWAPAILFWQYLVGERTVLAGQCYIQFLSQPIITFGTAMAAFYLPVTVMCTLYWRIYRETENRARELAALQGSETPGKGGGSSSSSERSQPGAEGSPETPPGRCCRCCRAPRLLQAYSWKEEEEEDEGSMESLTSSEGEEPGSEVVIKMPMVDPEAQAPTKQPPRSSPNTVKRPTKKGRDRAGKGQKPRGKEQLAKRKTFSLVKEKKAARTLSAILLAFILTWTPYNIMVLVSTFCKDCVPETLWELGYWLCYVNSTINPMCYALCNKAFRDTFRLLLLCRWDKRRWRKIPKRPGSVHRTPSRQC
# How it was run: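 Agonist-mode calcium-flux screen: compounds at 15 concentrations, three independent runs, were pin-transferred onto dye-loaded human CHRM1-CHO cells. Fluorescence was then recorded kinetically every second over minutes.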
# [12] = cAMP Responsive Elements (CRE) small molecule agonists, cell-based qHTS assay (AID 1963590)
# How it was run: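 Agonist mode: compound added to CRE-bla HEK 293T cells (2,000/well, 18 h after plating) for 3 h at 37 C/5% CO2. Reporter activity detected via FRET beta-lactamase substrate, 2 h room-temperature loading.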
# [13] = cAMP Responsive Elements (CRE) small molecule antagonists, cell-based qHTS assay (AID 1963591; active = well fitted inhibition curve with a large enough effect in the signal ratio in the repeat runs, not every such curve was filed as active; the % refers to the signal ratio)
# How it was run: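 Antagonist mode: compounds are added alongside the adenylyl cyclase activator NKH477 (0.25 uM final) to CRE-bla HEK293T cells for 3 h. LiveBLAzer FRET substrate, 2 h at room temperature, reports bla expression.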
# [14] = molecular target: Beta-2 adrenergic receptor (Homo sapiens) (UniProt P07550); test: Adrenergic beta2 receptor (ADRB2) small molecule antagonists, cell-based qHTS assay (AID 1963592); note: series mostly up to about 92 µM; nearly all actives have a fitted effect of over 50% in size
# Sequence of Beta-2 adrenergic receptor (Homo sapiens) (P07550 whole entry, looked up): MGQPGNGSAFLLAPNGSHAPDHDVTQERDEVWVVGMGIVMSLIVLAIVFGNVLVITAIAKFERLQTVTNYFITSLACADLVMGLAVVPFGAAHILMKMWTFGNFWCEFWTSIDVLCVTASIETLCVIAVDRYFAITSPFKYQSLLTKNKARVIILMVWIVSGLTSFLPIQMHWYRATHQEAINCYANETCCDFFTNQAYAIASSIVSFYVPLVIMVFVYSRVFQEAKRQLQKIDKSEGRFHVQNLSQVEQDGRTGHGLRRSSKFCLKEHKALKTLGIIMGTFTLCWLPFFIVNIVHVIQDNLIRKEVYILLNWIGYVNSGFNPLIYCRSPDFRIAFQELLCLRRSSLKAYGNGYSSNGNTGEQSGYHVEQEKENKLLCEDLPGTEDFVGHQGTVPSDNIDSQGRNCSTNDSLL
# How it was run: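 Assay format: CHO-ADRB2 cells, 18-20hr seeding at 37C/5% CO2, then compound plus 1nM isoproterenol agonist mix for 0.5hr RT. Homogeneous time-resolved fluorescence cAMP detection after 1hr, expressed as 665/615 nm ratio.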
# [15] = molecular target: D(2) dopamine receptor (Homo sapiens) (UniProt P14416); test: Dopamine D2 receptor (DRD2) small molecule agonists, cell-based qHTS assay (AID 1963594); note: nearly all actives have a fitted effect of over 35% in size; note: potency is the fitted concentration of half-maximal effect
# Sequence of D(2) dopamine receptor (Homo sapiens) (P14416 whole entry, looked up): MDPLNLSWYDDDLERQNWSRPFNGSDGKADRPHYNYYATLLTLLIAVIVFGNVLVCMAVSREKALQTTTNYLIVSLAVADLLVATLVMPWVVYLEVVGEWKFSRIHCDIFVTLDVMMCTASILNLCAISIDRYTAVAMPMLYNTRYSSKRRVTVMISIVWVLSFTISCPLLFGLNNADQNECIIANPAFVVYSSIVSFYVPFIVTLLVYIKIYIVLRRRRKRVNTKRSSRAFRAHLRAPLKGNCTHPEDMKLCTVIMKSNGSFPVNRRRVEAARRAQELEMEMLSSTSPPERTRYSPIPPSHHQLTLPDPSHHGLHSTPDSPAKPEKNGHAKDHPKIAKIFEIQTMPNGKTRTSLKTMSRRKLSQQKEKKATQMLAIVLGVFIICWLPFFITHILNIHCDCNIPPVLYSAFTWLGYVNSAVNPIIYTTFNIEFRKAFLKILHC
# How it was run: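 HEK293 cells stably expressing human DRD2, pre-treated with PDE inhibitor Ro20-1724 (0.1 mM final) and compound 10 min at room temperature, then stimulated with NKH477 (200nM […]) for 30 min. cAMP read by HTRF (665/620 nm).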
# [16] = molecular target: D(2) dopamine receptor (Homo sapiens) (UniProt P14416); test: Dopamine D2 receptor (DRD2) small molecule antagonists, cell-based qHTS assay (AID 1963595; active = well fitted inhibition curve with a large enough effect in the signal ratio in the repeat runs, with a control signal flat; the % refers to the signal ratio; note: potency is the fitted concentration of half-maximal effect)
# How it was run: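 DRD2-HEK293; 0.1 mM Ro20-1724; cpd 10 min RT; NKH477 200 nM + quinpirole 12 nM, 30 min RT; HTRF cAMP (cAMP-d2/anti-cAMP cryptate), 665/620 nm ratio after 1 h.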
# [17] = p53 small molecule agonists, cell-based qHTS assay: qHTS cell viability counter screen (AID 1963581); note: nearly all actives have a fitted effect of over 45% in size
# How it was run: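 Counter screen read by CellTiter-Glo luminescence (ATP content, 30 min at room temperature), run in the same wells as the beta-lactamase reporter read. HCT-116 p53RE-bla cells saw compounds for 16 h at 37 C.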
# [18] = p53 small molecule agonists, cell-based qHTS assay (AID 1963582; active = well fitted activation curve with a large enough effect in the signal ratio in the repeat runs, not every such curve was filed as active; the % refers to the signal ratio)
# How it was run: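 Read-out is beta-lactamase FRET fluorescence after 2 h at room temperature with LiveBLAzer B/G substrate. p53 response element-bla cells were treated 16 h at 37 C with compounds in DMSO, added 5 h after seeding.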
# [19] = molecular target: Muscarinic acetylcholine receptor M1 (Homo sapiens) (UniProt P11229); test: Cholinergic receptor muscarinic 1 (CHRM1) small molecule antagonists, cell-based qHTS assay (AID 1963588); note: nearly all actives have a fitted effect of over 40% in size
# How it was run: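 Compounds were tested at 15 concentrations in three independent runs. Dye-loaded CHRM1-CHO cells were exposed 5 min at room temperature before stimulation by acetylcholine added at 50nM. Intracellular calcium was read kinetically on FDSS for 3 min.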
# [20] = molecular target: Beta-2 adrenergic receptor (Homo sapiens) (UniProt P07550); test: Adrenergic beta2 receptor (ADRB2) small molecule agonists, cell-based qHTS assay (AID 1963593);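 note: CHO cells stably overexpressing human ADRB2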
# How it was run: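 CHO cells stably over-expressing ADRB2 were plated overnight at 37C, then dosed with compounds plus a stimulation mix containing 100uM IBMX and 25uM Ro-20-1724 for 0.5hr at room temperature. cAMP was measured by HTRF competition, 1hr.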
compound,measurement,setting,value
CC/C=C(\C)C=O,Potency,[1],inactive
same,Potency,[2],inactive
same,Potency,[3],inactive
same,outcome,[4],inactive
same,Potency,[5],inactive
same,Potency,[6],inactive
same,Potency,[7],inactive
same,Potency,[8],inactive
same,Potency,[9],inactive
same,Potency,[10],inactive
same,Potency,[11],inactive
same,Potency,[12],inactive
same,Potency,[13],inactive
same,Potency,[14],inactive
same,Potency,[15],inactive
same,Potency,[16],inactive
CCCCCCCC(=O)OCC,Potency,[1],inactive
same,Potency,[2],inactive
same,Potency,[3],inactive
same,outcome,[4],inactive
same,Potency,[5],inactive
same,Potency,[6],inactive
same,Potency,[7],inactive
same,Potency,[17],inactive
same,Potency,[18],inactive
same,Potency,[19],inactive
same,Potency,[12],inactive
same,Potency,[13],inactive
same,Potency,[14],inactive
same,Potency,[15],inactive
C[C@@H]1CN(c2c(F)c(N)c3c(=O)c(C(=O)O)cn(C4CC4)c3c2F)C[C@H](C)N1,"activity change, negative = cytotoxicity",[1],1.83% [at 19 µM]
same,"activity, positive = activation",[2],-7.44% [at 19 µM]
same,activity change,[3],"0.726% [at 11.8 µM, hits give high values]"
same,activation,[4],-0.768% [at 11.8 µM]
same,activation,[5],-0.339% [at 13.5 µM]
same,activation,[6],0.693% [at 13.6 µM]
same,"activity change, negative = cytotoxicity",[8],3.67% [at 13.5 µM]
same,"activity change, negative = cytotoxicity",[17],5.52% [at 13.5 µM]
same,activation,[12],-1.16% [at 19 µM]
same,"activity change, negative = inhibition",[13],-4.06% [at 18.9 µM]
same,"activity change, negative = inhibition",[14],8.12% [at 19 µM]
same,Potency,[20],inactive
same,activation,[15],-2.73% [at 19 µM]
same,"activity change, negative = inhibition",[16],0.614% [at 18.9 µM]
CCCCCCCCCCOS(=O)(=O)O,Potency,[1],inactive
same,Potency,[2],inactive
same,Potency,[3],inactive
same,outcome,[4],inactive
same,Potency,[5],inactive
same,Potency,[6],inactive
same,Potency,[7],inactive
same,Potency,[17],inactive
same,Potency,[18],inactive
same,Potency,[9],inactive
same,Potency,[10],inactive
same,Potency,[19],inactive
same,Potency,[11],inactive
same,Potency,[12],inactive
same,Potency,[14],inactive
same,Potency,[15],inactive
CCO[Si](CC)(OCC)OCC,Potency,[1],inactive
same,Potency,[2],inactive
same,Potency,[3],inactive
same,outcome,[4],inactive
same,Potency,[5],inactive
same,Potency,[6],inactive
same,Potency,[7],inactive
same,Potency,[8],inactive
same,Potency,[18],inactive
same,Potency,[9],inactive
same,Potency,[10],inactive
same,Potency,[19],inactive
same,Potency,[11],inactive
same,Potency,[12],inactive
same,Potency,[14],inactive
same,Potency,[20],inactive
same,Potency,[15],inactive
same,Potency,[16],inactive
O=S(=O)(O)CCO,Potency,[1],inactive
same,Potency,[2],inactive
same,Potency,[3],inactive
same,outcome,[4],inactive
same,Potency,[5],inactive
same,Potency,[7],inactive
same,Potency,[8],inactive
same,Potency,[17],inactive
same,Potency,[18],inactive
same,Potency,[9],inactive
same,Potency,[10],inactive
same,Potency,[19],inactive
same,Potency,[12],inactive
same,Potency,[13],inactive
same,Potency,[14],inactive
same,Potency,[16],inactive
CCN(CC)c1ccc2c(-c3ccc(S(=O)(=O)O)cc3S(=O)(=O)[O-])c3ccc(=[N+](CC)CC)cc-3oc2c1,Potency,[1],17.8 µM (active)
same,Potency,[2],inactive
same,Potency,[3],45.1 µM (active)
same,outcome,[4],inactive
same,Potency,[5],inactive
same,Potency,[6],inactive
same,Potency,[18],inactive
same,Potency,[9],inactive
same,Potency,[10],56.7 µM (active)
same,Potency,[12],inactive
same,Potency,[13],inactive
same,Potency,[15],24.5 µM (active)
Cc1cc(O)c(C(C)(C)C)cc1C(C)(C)C,Potency,[1],27.3 µM (active)
same,Potency,[2],inactive
same,Potency,[3],38.9 µM (active)
same,outcome,[4],inactive
same,Potency,[5],inactive
same,Potency,[6],inactive
same,Potency,[7],18.2 µM (active)
same,Potency,[8],40.8 µM (active)
same,Potency,[10],34.7 µM (active)
same,Potency,[19],inactive
same,Potency,[11],inactive
same,Potency,[15],inactive
same,Potency,[16],43.3 µM (active)

# — PubChem BioAssay (Tox21)
